Screening results deposited in PubChem by several laboratories.
Rows were chosen to be rich in hits. Some 4.1% of all compounds tested hit in one or more screens of this group.
tim23-1 inh – growth inhibitors of tim23-1 mutant yeast. S. cerevisiae tim23-1 growth, BacTiter-Glo luminescence, 24 h. inhibition, % at 20 µM. AID 463212. 330,000 tested, 1.3% active;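 active means growth inhibition of the mutant yeast at or above 50%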;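 further: temperature-sensitive mutant grown at 25 °C; plate controls were DMSO-treated mutant yeast for no effect and medium wells lacking yeast for full effect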
TIM10 inh – inhibits growth of TIM10 yeast strain | inhibition, % at 10 µM | 330,000 tested, 1.4% active | S. cerevisiae TIM10 strain growth, BacTiter-Glo luminescence, 24 h | AID 463195;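 active means inhibition of 40% or more at the single tested concentration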;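 further: wild-type TIM10 isogenic control strain grown at permissive 25 °C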
NALP1 inh – NALP1 inhibition; S. cerevisiae NALP1/ASC/caspase-1 growth, X-gal OD620, 72 h; inhibition, % at 10 µM; 280,000 tested, 0.61% active; in the data active means inhibition mostly above about 24%, no sharp cut-off; inactive means mostly below about 32%
tim10-1 inh – tim10-1 yeast growth inhibition; S. cerevisiae tim10-1 ts strain growth, BacTiter-Glo, 24 h; inhibition, % at 20 µM; 330,000 tested, 2.2% active; AID 463190;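 active means inhibition of at least 40%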;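 further: mutant grown at 25 °C; 0% = DMSO wells with yeast and 100% = wells holding no yeast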
PfHsp90 yeast 2 – growth inhibition of yeast expressing Plasmodium Hsp90; S. cerevisiae expressing PfHsp90, BacTiter-Glo ATP, 48 h; yeast lacking PDR1 and PDR3 efflux regulators; inhibition, % at 9.4 µM; 310,000 tested, 0.32% active; AID 504621;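 active means every replicate shows inhibition above about 80%, whatever the replicate mean, limit read from the data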;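 further: 0% = DMSO neutral controls and 100% = 20 µM radicicol positive controls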
NLRP3 yeast inh – blocks the NALP3 inflammasome reconstituted in yeast; 330,000 tested, 0.39% active; Yeast reconstituted NLRP3/ASC/caspase-1, beta-gal luminescence, 24 h; inhibition, % at 10 µM;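 active means inhibition of 50% or more; inactive means inhibition below 50%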;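 further: plate controls were induced DMSO wells for no effect and uninduced yeast grown without galactose for full effect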
tim10-1 confirm – confirmation of tim10-1 mutant yeast growth inhibitors; shares compounds with tim10-1 inh; S. cerevisiae tim10-1 ts strain growth, BacTiter-Glo, 24 h; inhibition, % at 20 µM; 7,400 tested, 56% active; AID 463213;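 active means inhibition of yeast growth at or above a set limit in either of two repeat tests at 20 µM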;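 further: tim10-1 mutant grown at permissive 25 °C to find synthetic lethal compounds; 0% = DMSO yeast wells and 100% = medium wells without yeast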
tim10 confirm – confirmation of TIM10 yeast growth inhibitors; shares compounds with TIM10 inh; S. cerevisiae tim10 strain growth, BacTiter-Glo luminescence, 24 h; inhibition, % at 10 µM; 4,600 tested, 63% active; AID 463215;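 active means inhibition of yeast growth at or above a set limit in either of two replicates at 10 µM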;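 further: this counterscreen used the strain with wild-type TIM10; 0% = yeast with DMSO and 100% = medium wells lacking yeast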
tim23-1 confirm – tim23-1 yeast growth inhibition, confirmed. shares compounds with tim23-1 inh. S. cerevisiae tim23-1 growth, BacTiter-Glo luminescence, 24 h. inhibition, % at 20 µM. 4,400 tested, 83% active. AID 463218;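 active means inhibition above about 39% in either of two replicate wells at 20 µM, limit read from the data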;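 further: temperature-sensitive tim23-1 mutant grown at 25 °C; 0% = DMSO wells with yeast and 100% = medium wells without yeast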
* hit, by the source's call; . = no result given.

SMILES	tim23-1 inh	TIM10 inh	NALP1 inh	tim10-1 inh	PfHsp90 yeast 2	NLRP3 yeast inh	tim10-1 confirm	tim10 confirm	tim23-1 confirm
CC(C)c1nc(SCC(=O)N2CCCC2)c2c(=O)n(C)c(=O)n(C)c2n1	15.0	-2.7	.	-1.1	-17.1	12.7	.	.	.
COc1ccc(-n2cccc2/C=C/[N+](=O)[O-])cc1	83.1*	59.1*	113.5*	62.0*	-13.7	7.4	52.8*	-8.6	72.7*
COCCCNC(=O)CC1C[C@H](C(=O)N2CCOCC2)[C@@]2(CCC3CCCC3)c3[nH]c4ccc(OC)cc4c3CCN2C1=O (stereo not given in full)	34.8	5.7	.	13.8	1.9	.	.	.	.
O=S(=O)(Cc1ccc(Cl)cc1)N1CCN(Cc2ccc3c(c2)OCO3)CC1	-19.5	-24.4	11.5	-3.9	4.7	25.7	.	.	.
N/C(=C\C(=O)c1cc(Cl)ccc1O)C(Cl)(Cl)Cl	73.4*	42.4*	3.8	40.1*	-22.3	-16.0	47.9*	31.4	36.8
C=CCc1cccc(/C=N/NC(=O)c2ccccc2Br)c1O	61.8*	63.7*	9.7	43.8*	3.7	-3.5	19.2	57.5*	60.7*
O=C(CCS(=O)(=O)c1ccc(Cl)cc1)Nc1nc(-c2ccncc2)cs1	9.2	10.9	18.4	20.5	-20.9	-12.0	.	.	.
O=C(Cc1ccccc1)c1ccc(N2CCOCC2)cc1	.	.	.	.	10.0	.	.	.	.
COc1cc(NC(=O)C(C)N2CCN(C(=O)C3CC3)CC2)cc(OC)c1 (stereo not given)	7.3	2.8	.	-5.7	-11.6	12.0	.	.	.
COC(=O)c1ccccc1NC(=S)NC(=O)c1ccc2c(c1)OCO2	72.2*	61.7*	-10.3	63.0*	7.7	2.2	40.8*	45.0*	39.3*
CCOC(=O)c1ccc(NS(=O)(=O)c2ccc(SC)cc2)cc1	43.1	40.3*	11.5	40.8*	-22.4	24.7	38.3*	10.9	.
COc1ccc(C(C)=O)cc1CC(=O)Nc1ccccc1-c1ccccc1	10.1	10.2	17.4	-19.2	3.5	21.1	.	.	.
CC(C)C[C@H](NC(=O)OC(C)(C)C)C(=O)N[C@@H](CO)[C@H](O)[C@@H]1C[C@@H]1C(=O)N1CCCC1	0.5	0.9	6.9	2.5	-13.2	0.5	.	.	.
COc1cccc(CN2c3ccc(Br)cc3C(=O)CS2(=O)=O)c1	56.9*	31.7	.	40.5*	-25.3	18.7	38.2*	.	59.8*
CCC1CSC(Nc2ccc(C(=O)/C=C/c3ccc(Br)cc3)cc2)=N1 (stereo not given)	53.7*	50.0*	17.5	44.8*	-1.6	12.8	51.0*	48.3*	55.0*
COc1ccc(NC(=O)c2ccc([N+](=O)[O-])o2)cc1	59.3*	40.8*	-6.4	64.2*	-2.8	17.2	45.2*	42.6*	57.7*
COc1cc(S(=O)(=O)NCC2(N3CCCCC3)CCCCC2)ccc1NC(C)=O	17.4	-7.1	.	1.2	9.4	14.6	.	.	.
O=c1oc(/C=C/c2ccc([N+](=O)[O-])s2)nc2ccccc12	54.0*	34.6	.	60.1*	-10.4	15.1	46.3*	.	44.7*
COc1ccc(C(=O)NNC(=O)c2ccccn2)cc1	51.3*	32.9	34.4	51.8*	42.0	-0.5	40.5*	.	42.1*
CCC(=O)Oc1oc(-c2ccccc2)nc1C=Nc1ccc(C)cc1	46.2	32.4	7.7	18.9	1.2	10.2	.	.	.
O=C(NCCc1ccccc1)C(c1cccs1)N(C(=O)CCl)c1ccc(Cl)cc1 (stereo not given)	52.8*	55.8*	16.7	54.6*	-21.8	12.2	53.8*	-23.3	58.3*
Cc1ccc(Cl)cc1NC1=C/C(=N\S(=O)(=O)c2cccs2)c2ccccc2C1=O	51.6*	73.6*	5.4	71.2*	11.2	16.1	65.6*	68.6*	64.7*
COc1ccccc1Nc1nc(-c2ccc3c(c2)NC(=O)CO3)cs1	4.0	29.2	-9.2	22.8	-3.0	20.2	.	.	.
COc1ccc(C(=O)C[n+]2cn(C(F)F)c3ccccc32)c(F)c1	57.8*	63.0*	9.9	52.7*	.	-16.1	49.9*	31.1*	43.3*
Cc1ccc(C(=O)Nc2cccc(NC(=O)c3cccs3)c2)c(C)c1	52.9*	21.0	10.5	46.7*	0.4	19.6	36.4*	.	49.9*
SMILES	tim23-1 inh	TIM10 inh	NALP1 inh	tim10-1 inh	PfHsp90 yeast 2	NLRP3 yeast inh	tim10-1 confirm	tim10 confirm	tim23-1 confirm
O=C(Sc1cccc2cccnc12)c1ccc(F)cc1	79.9*	55.5*	-13.8	76.1*	.	43.1	66.6*	58.5*	70.8*
Nc1cc(Cl)nc(N/N=C/c2c(O)ccc3ccccc23)n1	66.1*	44.5*	28.8	49.8*	-2.9	46.4	38.3*	-9.2	70.0*
COC(=O)/C(=C1/Oc2ccc(C(C)(C)C)cc2S1)C(F)(F)F	5.9	-15.6	20.9	4.3	8.5	-7.6	.	.	.
CCn1c(=O)c(CCC(=O)N2CCN(c3ccccn3)CC2)c(C)c2c(C)nn(-c3cccc(C)c3)c21	29.6	9.2	30.2	36.7	-12.7	18.4	.	.	.
O=C(Nc1cccc(Cl)c1)C1=Cc2cc(Cl)ccc2OC1	-8.9	27.8	8.4	1.0	-18.7	18.2	.	.	.
O=C(OCCN1CCOCC1)c1ccc(O)cc1	-4.6	-7.0	16.8	-3.0	-6.7	20.5	.	.	.
Cc1ccc(SCC(=O)Nc2ccc3c(c2)C(=O)N(C)C3=O)cc1	10.8	8.3	38.1	13.3	-5.6	0.2	.	.	.
N#Cc1c2ccc([N+](=O)[O-])cc2[n+]([O-])n1-c1ccccc1	74.6*	65.6*	.	61.0*	91.3*	-6.7	17.6	66.5*	28.4
CC(C)Oc1ccc(C(=O)N2CCN(C(=O)c3ccco3)CC2)cc1	9.7	0.0	5.3	6.2	-7.2	-2.1	.	.	.
Cc1cccc(NC(c2ccc(C)s2)c2ccc3ccc(C)nc3c2O)n1 (stereo not given)	57.2*	34.2	41.8	93.1*	-7.5	3.7	86.4*	.	45.0*
Cc1cc(C)c(C#N)c(SCC(O)COc2ccc(Br)cc2)n1 (stereo not given)	23.4	-5.6	1.3	2.7	-13.2	26.6	.	.	.
O=C1Nc2ccccc2/C1=C/c1ccc([N+](=O)[O-])cc1	74.4*	80.8*	5.4	55.9*	-18.3	45.3	61.7*	80.8*	59.4*
CSc1nnc(NC(=O)c2nc(S(=O)(=O)Cc3ccccc3)ncc2Cl)s1	15.2	10.1	-11.9	13.6	13.6	12.2	.	.	.
COc1ccccc1NC(=O)C1CCCCN1S(=O)(=O)c1ccc(F)cc1 (stereo not given)	28.5	25.5	11.7	35.0	-1.1	16.7	.	.	.
